Compound activity as filed in PubChem BioAssay.
An excerpt weighted towards active compounds, which were near 3.7% of everything screened.
ATXN2 expr inh: inhibitors of ATXN2 expression; HEK-293 ATXN2-luciferase reporter, luminescence, 24 h; Potency, µM (series often up to 57 µM), without a hit: at the highest dose activity change, negative = inhibition, usual class: inhibitors; 360,000 tested, 0.72% active; also: % is scaled to controls: 0 for no effect and ±100 for the full control effect; nearly all actives have a fitted effect of over 55% in size
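qHTS (up to 57 uM final) was run with 24 h compound exposure of reporter cells at 37 °C. Each well was multiplexed: SteadyGlo luminescence measured ATXN2-luciferase expression after a fluorogenic Gly-Phe-AFC viability readout (25 uM final).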
HepG2 viability: kills HepG2 cells in TGF-b inhibitor counter-screen; HepG2 CAGA-GFP viability, ATP luminescence, 18 h; Potency, µM (top dose mostly 46.1 µM), inactives show at the top dose activity change, negative = cytotoxicity, actives largely listed as cytotoxic; 410,000 tested, 0.76% active; AID 588856
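HepG2 CAGA-GFP cells (1000/well, DMEM with 1% FBS) received compound, then TGF-beta at 500 pg/mL final, and were incubated 18 hours at 37 degrees C. Viability was read by CellTiter-Glo luminescence. Media-only wells were set as complete cell-killing and DMSO as no toxicity.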
GLP-1R agonist: activates the human GLP-1 receptor. P43220. HEK293 GLP-1R CRE-luciferase, luminescence, 4-6 h; cells express a hypersensitive GLP-1R form. Potency, µM (titrated, usually from 45.6 µM), for inactives: at the top dose activation, hits mostly activators. 380,000 tested, 0.007% active; also: % of control where 0% means no effect
Target sequence (P43220 whole entry, looked up): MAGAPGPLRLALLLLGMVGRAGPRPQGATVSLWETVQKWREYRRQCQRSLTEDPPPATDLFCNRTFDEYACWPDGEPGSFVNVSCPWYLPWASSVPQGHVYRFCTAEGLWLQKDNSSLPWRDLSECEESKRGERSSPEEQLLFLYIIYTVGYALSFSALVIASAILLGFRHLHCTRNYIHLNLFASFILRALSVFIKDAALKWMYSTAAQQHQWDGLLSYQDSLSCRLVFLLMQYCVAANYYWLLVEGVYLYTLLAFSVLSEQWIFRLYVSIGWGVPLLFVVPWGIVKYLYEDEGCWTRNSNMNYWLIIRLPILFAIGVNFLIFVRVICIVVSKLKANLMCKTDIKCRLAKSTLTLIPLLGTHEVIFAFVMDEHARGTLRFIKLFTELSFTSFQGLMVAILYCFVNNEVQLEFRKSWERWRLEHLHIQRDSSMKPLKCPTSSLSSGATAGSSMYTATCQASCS
TGFb inhibitor: TGF-b pathway inhibition; HepG2 CAGA-GFP TGF-b/SMAD3 reporter, GFP fluorescence, 18 h; TGF-beta stimulated, 500 pg/mL final; Potency, µM (titrated, usually from 46.1 µM), for inactives: at the highest dose activity, negative = inhibition, hits mostly inhibitors; 410,000 tested, 1.2% active; AID 588855; also: % is scaled to controls: 0 for no effect and ±100 for the full control effect; nearly all actives have a fitted effect of over 65% in size
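Read-out: total well GFP (ex488/em500-530) summed from mean per-cell fluorescence. Cells: HEPG2 CAGA-GFP, 1% FBS DMEM, 18 h at 37 degrees C with 500 pg/mL final TGF-beta. Unstimulated wells served as the full-inhibition control; stimulated DMSO wells = 0%.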
ATXN viability: cell viability loss in ATXN counter-screen; S2 cells (HEK-293 line with an ATXN2-luciferase reporter) viability, CellTiter-Fluor protease fluorescence, 24 h; Potency, µM (series often up to 56.7 µM), most hits filed as cytotoxic; 400,000 tested, 0.49% active; AID 651635; also: nearly all actives have a fitted effect of over 40% in size
GLP-1R inv ag: acts as inverse agonist at human GLP-1 receptor | Potency, µM (top dose mostly 38.3 µM), for the others: at the highest dose activity change, negative = inhibition, most hits filed as inhibitors | 410,000 tested, 1.6% active | HEK293 GLP-1R CRE-luciferase, luminescence, 24 h; GLP-1R form is constitutively active; also: % is scaled to controls: 0 for no effect and ±100 for the full control effect; nearly all actives have a fitted effect of over 55% in size
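Assay principle: reduced luminescence from a cAMP-responsive reporter in HEK293 cells co-expressing a constitutively active GLP-1R. Conditions: 24 hr compound incubation, 37 deg C, 5% CO2.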
Numbers without * were called inactive; i = inactive; u = inconclusive; x = no result shown; [ ] = another dose, or the depositor's remark. Calls follow the shape of the dose curve; as a rule, active = well fitted curve in the direction sought with a large enough effect; inconclusive = small, poorly fitted or top-dose-only effect, or another doubt; inactive = no such curve, though single readings can be large; an effect the other way counts as inactive or inconclusive. Potency is read from the fitted curve at half-maximal effect.

SMILES	ATXN2 expr inh	HepG2 viability	GLP-1R agonist	TGFb inhibitor	ATXN viability	GLP-1R inv ag
O=C(CCS(=O)(=O)c1nc(-c2cccs2)cc(C(F)(F)F)n1)Nc1ccc(Br)cc1	x	10µM*	x	5.62µM*	x	u
O=C(NCC(c1ccco1)S(=O)(=O)c1ccc(Cl)cc1)c1ccc(C(F)(F)F)cc1 (stereo not given)	x	-16.5%	x	15.8µM*	x	u
CCOC(=O)c1c(Nc2cccc(C(=O)OC)c2)nnc(-c2ccccc2)c1-c1ccccc1	-1.1%	-16.9%	-5.7%	-0.8%	i	0.6%
COc1ccc(-c2nc3ccc(C)cn3c2Cc2ccc(C)cc2)cc1OC	-14.4%	-25.4%	u	u	x	19.8%
COc1ccc(CN2CCC[C@]3(N[C@H](c4ccc(C(F)(F)F)cc4)[C@@H]4C(=O)N(Cc5ccccc5)C(=O)[C@@H]43)C2=O)cc1	-6.6%	-30.0%	-2.0%	-3.6%	i	8.91µM*
O=C(COc1ccc(Cl)cc1)N(Cc1ccccc1)c1ccccn1	7.8%	-12.6%	1.1%	1.9%	i	u
Cc1nnc(N/N=C/c2cc(C)n(-c3ccc(F)cc3)c2C)n1N	0.8%	-104.3%	-2.1%	14.1µM*	i	u
COc1c(Cl)cc(C(=O)Nc2cccc(-c3nc4ccccc4[nH]3)c2)cc1Cl	u	-87.0%	x	u	u	7.94µM*
CCC(C)(C)c1ccc(OCCCC[n+]2cccc(C)c2)c(C(C)(C)CC)c1	u	-196.3%	6.4%	10µM*	u	10µM*
O=C1CC(c2cc(Br)ccc2F)c2cc3c(cc2N1)CCC3 (stereo not given)	u	4.4%	5.6%	-3.8%	4.47µM*	0.0%
COC(=O)[C@]12CCCCC=C1N(Cc1ccccc1)C(=O)[C@H](CC(=O)NCC13CC4CC(CC(C4)C1)C3)C2	0.0%	x	-2.0%	x	u	10µM*
O=C(/C=C/c1ccc(F)cc1)NCC1Cc2cccc(-c3ncccn3)c2O1 (stereo not given)	x	x	x	x	i	x
COC(=O)CN1C(=O)[C@@H]2[C@H](C1=O)[C@@H]1CC(C(=O)OC)=C[C@@H](C(=O)OC)C3C1=C(C(=O)[C@]3(C)NC(=O)c1ccccc1)[C@@H]2C (stereo not given in full)	x	-21.4%	x	-18.2%	x	x
Cn1nnnc1Sc1ncnc2scc(-c3ccc(C#N)cc3)c12	10µM*	-122.8%	-15.5%	u	10µM*	x
COc1cc2c(C(=O)N3CCN(c4ccc(C)cc4)C(C)C3)cn(CC(C)C)c(=O)c2cc1OC (stereo not given)	u	-17.7%	2.8%	u	u	-27.0%
O=C(c1ccc(Cl)cc1)N1CCN(CCOc2ccccc2)CC1	-10.9%	-21.7%	15.3%	0.0%	i	11.2µM*
O=C(NCCc1ccccc1)c1ccc(CSc2nc3ccncc3n2Cc2cccc(F)c2)cc1	x	-5.8%	x	u	x	u
Cc1ccc(C)c(Nc2nnc(-c3ccc(C)c(S(=O)(=O)NCC4CCCO4)c3)c3ccccc23)c1 (stereo not given)	u	3.2%	x	u	u	11.2µM*
c1csc(C2=Nn3c(nnc3-c3ccncc3)SC2)c1	27.4%	-39.4%	-21.4%	u	i	u
Cc1ncoc1C(=O)N1CCc2c([nH]c3ccccc23)C1c1ccccc1F (stereo not given)	-6.1%	5.1%	13.1%	-10.6%	i	-23.1%[7.66 µM]
CCCCOc1ccc(C(O)C(CN2CCOCC2)c2ccccc2)cc1 (stereo not given)	-4.4%	0.2%	-0.7%	11.0%	i	10µM*
COc1cccc(NC(=O)CSc2nc(C)c(Cc3ccccc3)c(=O)[nH]2)c1	x	-20.3%	x	x	x	-12.8%
COc1ccc(F)cc1C(=O)C1CCCN(Cc2cn(C)c3ccccc23)C1 (stereo not given)	u	-24.8%	6.2%	u	u	3.55µM*
O=C1CC(=Nc2ccc([N+](=O)[O-])cc2)NN1c1c(Cl)cc(Cl)cc1Cl	x	-69.9%	-1.8%	15.8µM*	i	u
Cc1cc(C)cc(CN2CCC(Oc3ccc(C(=O)N4CCCC4)cc3)CC2)c1	-11.3%	-22.3%	1.0%	-3.9%	u	10µM*
SMILES	ATXN2 expr inh	HepG2 viability	GLP-1R agonist	TGFb inhibitor	ATXN viability	GLP-1R inv ag
O=C(C=Cc1ccccc1)c1cccs1	26.0%	-63.3%	-0.5%	11.2µM*	u	-0.6%
O=C(CS(=O)(=O)c1nc(-c2ccc(Cl)cc2)cn1-c1ccccc1)Nc1cccc(Cl)c1	-29.0%	-32.5%	x	10µM*	u	u
COc1cc(/C=C/C(=O)c2ccc3c(c2)OCCO3)cc(OC)c1OC	u	-28.7%	-5.2%	u	u	u
C=CC(COCc1ccccc1)N(Cc1ccc(OC)cc1)S(=O)(=O)c1ccccc1Br (stereo not given)	-12.1%	-35.7%	-6.1%	u	i	u
Cc1cc(C)cc(N(C(=O)c2nsc(Cl)c2Cl)C(C(=O)NC2CCCC2)c2ccc(O)cc2)c1 (stereo not given)	u	-28.6%	-13.7%	u	u	3.98µM*
COC1C(OC(=O)/C=C/C=C/C=C/C=C/C(=O)O)CCC2(CO2)C1C1(C)OC1CC=C(C)C (stereo not given)	x	x	-1.8%	x	x	x
COc1ccc(S(=O)(=O)N2CCCN(CCC(=O)Nc3cccc(C(F)(F)F)c3)CC2)cc1	2.5%	0.5%	6.9%	-10.8%	i	13.1%
CCOc1ccc(S(=O)(=O)Nc2cc3c(C(=O)OC)c(COC)oc3c3ccccc23)cc1	u	1.6%	x	0.9%	u	u
N#Cc1cc([N+](=O)[O-])cnc1Nc1ccccc1	-23.7%	-60.7%	8.91µM*	-9.7%	i	48.4%
Cc1cccc(C(C)C)c1NC(=O)CN(C)Cc1cccc(F)c1	x	-80.2%	-5.2%	-12.3%	i	u
CCOC(=O)C1CCN(C(=O)c2nn(-c3ccc(OC)c(Cl)c3)c(=O)c3c2c2ccccc2n3C)CC1	x	2.6%	x	-22.3%	x	7.9%
CCOC(=O)c1c(NC(=O)c2cc(CC)on2)sc(C)c1C	-8.3%	8.5%	x	21.0%	i	32.3%
CC(c1ccccc1)N1C(=O)c2cccnc2C1=O (stereo not given)	-8.5%	-2.9%	-2.5%	2.4%	i	4.9%
COc1ccc(CCN2C(=O)c3[nH]nc(-c4ccccc4O)c3C2c2ccccc2)cc1 (stereo not given)	x	-79.1%	x	u	x	u
CCCN1CCN(C(=O)c2cnn(-c3ncc4c(n3)-c3ccccc3CCC4)c2COC)CC1	x	x	x	x	i	x
COc1ccc(C2c3ccc4ccccc4c3Oc3ncn(CCO)c(=N)c32)cc1OC (stereo not given)	x	0.3%	-10.0%	-3.9%	u	-23.8%
COc1ccc(/C=C/c2cccc[n+]2C)c(O)c1	x	-2.2%	-6.5%	u	u	-1.9%
C/C(=N\N=C1\NC(=O)C(CC(=O)Nc2ccc(C)c(Cl)c2)S1)C(C)(C)C (stereo not given)	x	-39.0%	8.7%	u	i	11.2µM*
